Holding throughout (test): PBM binding z-score (relative to random genomic background probes); higher = stronger binding; sequences stand for … in GC…GCGATTGACAGCGTAGAATGAAGG
In assay [1] the test system is FXR:RXRa (NR concentration 270 nM, RXRa partner concentration 90 nM). In a few lines:
(§1)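 Binding buffer was PBS pH 7.4 with 2% milk, 0.02% Triton X-100, 1 mM DTT, 0.2 mg/mL BSA and 0.4 mg/ml salmon testes DNA. In it, ligand-free nuclear receptor dimers were incubated 1 h on custom Agilent 4×180K protein-binding microarrays carrying double-stranded probes. Antibodies against each partner (one per run) detected binding, and z-scores were calculated against random background probes after regression normalization of scanned fluorescence.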

Assay [2] deals with LXRa:RXRa (NR concentration 270 nM, RXRa partner concentration 90 nM). In a few lines:
as §1

Assay [3] deals with LXRa homodimer (NR concentration 270 nM). In a few lines: as §1
The test system of assay [4] is LXRb:RXRa (NR concentration 270 nM, RXRa partner concentration 90 nM). In a few lines:
as §1

Assay [5] concerns LXRb homodimer (NR concentration 270 nM). The procedure, abridged: as §1
Assay [6] relates to PPARa:RXRa (NR concentration 270 nM, RXRa partner concentration 90 nM). In a few lines:
as §1

Assay [7] deals with PPARg:RXRa (NR concentration 180 nM, RXRa partner concentration 90 nM). The procedure, abridged: as §1
Assay [8] has as its system PPARg:RXRa 270nM:90nM, anti-RXR (NR concentration 270 nM, RXRa partner concentration 90 nM). The procedure, abridged: as §1
Assay [9] concerns PPARg:RXRa 30nM:10nM, anti-RXR (NR concentration 30 nM, RXRa partner concentration 10 nM). The procedure, abridged:
as §1

Assay [10] deals with PPARg:RXRa 90nM:30nM, anti-RXR (NR concentration 90 nM, RXRa partner concentration 30 nM). The procedure, abridged:
as §1

In assay [11] the test system is PPARg:RXRa DBDmut IVT, anti-RXR (DBD mutation: RXRa K156A/R161A, NR concentration 270 nM, RXRa partner concentration 90 nM). The procedure, abridged: as §1
In assay [12] the test system is PPARg:RXRa IVT, anti-PPARg (NR concentration 270 nM, RXRa partner concentration 90 nM). The procedure, abridged:
as §1

For assay [13], the system named is PPARg DBDmut:RXRa IVT, anti-PPARg (DBD mutation: PPARg1 K132A/R137A, NR concentration 270 nM, RXRa partner concentration 90 nM). The procedure, abridged: as §1
Assay [14] deals with PPARg DBDmut IVT, anti-PPARg (DBD mutation: PPARg1 K132A/R137A, NR concentration 270 nM). In a few lines:
as §1

The subject of assay [15] is PPARg homodimer (NR concentration 180 nM). In a few lines:
as §1

The test system of assay [16] is PXR:RXRa (NR concentration 270 nM, RXRa partner concentration 90 nM). In a few lines: as §1
For assay [17], the system named is PXR homodimer (NR concentration 270 nM). In a few lines:
as §1

For assay [18], the system named is RARa:RXR (NR concentration 270 nM, RXRa partner concentration 90 nM). In a few lines:
as §1

Assay [19] deals with RARa homodimer (NR concentration 270 nM). The procedure, abridged:
as §1

In assay [20] the test system is RARb:RXRa (NR concentration 270 nM, RXRa partner concentration 90 nM). In a few lines: as §1

TCTTGTAGATCAGCAGGTTACGAAAGCTGGCCAA: the PBM binding z-score in [1] is 0.0711; in assay [2], -0.119; in assay [3] it was -0.159; in assay [4], 0.185; in assay [5], -0.369; in assay [6], 0.613. Further, the PBM binding z-score in assay [7] is -0.304; in [8], 1.48; in assay [9] it was 2.34; in [10], 1.87; in [11], 1.6; in assay [12], 0.645. The PBM binding z-score is -0.743 in assay [13]; -0.301 in assay [14]; -0.303 in assay [15]; -0.0656 in assay [16]; -0.456 in assay [17]; 0.298 in assay [18]. For the same sequence, the PBM binding z-score was -0.436 in assay [19] and 0.143 in [20].
As to AGATCGAGGGCACGCTGAGTTGATAGCAGAGTAG, the PBM binding z-score in assay [1] is 0.624; in assay [2] it was 0.579; in assay [3], -0.704; in assay [4], 0.248; in [5] it was -0.854; in assay [6], 1.83. The PBM binding z-score was 1.76 in assay [7]; 1.47 in [8]; 0.155 in [9]; 0.951 in assay [10]; 3.66 in assay [11]; 3.58 in assay [12]. The PBM binding z-score in [13] is 1.3; in assay [14] it was 0.665; in assay [15], -0.311; in [16], 1.31; in assay [17] it was 0.0547; in assay [18] it was 0.734. Further, the figures for the PBM binding z-score in assay [19] and in assay [20] were -0.531 and 2.42, respectively.
Regarding AGTCAAAGTTCATCGAGGTAACGTAAGATATGCT, the PBM binding z-score came out at 6.65 in assay [1]; 6 in assay [2]; 4.5 in assay [3]; 3.72 in assay [4]; 1.07 in assay [5]; 5.27 in assay [6]. The PBM binding z-score in [7] is 6.71; in assay [8] it was 6.39; in [9], 3.74; in [10], 5.59; in assay [11], 0.275; in assay [12] it was 3.44. Moreover, the PBM binding z-score in assay [13] worked out at 1.15; in assay [14], 1.15; in assay [15], 2.53; in [16] it was 5.38; in assay [17] it was 9.82; in assay [18], 3.97. In addition, the PBM binding z-score in [19] came out at 0.864; in assay [20], 5.07.
For the sequence CCTCGGAGGACAGAAGGTCAGAGATGTCCGCTTT, the PBM binding z-score is 0.986 in assay [1]; 1.24 in assay [2]; 0.141 in assay [3]; 0.889 in assay [4]; -0.867 in assay [5]; 1.55 in assay [6]. Further, the PBM binding z-score is 0.383 in assay [7]; 0.542 in assay [8]; -0.288 in assay [9]; 0.432 in [10]; -0.271 in assay [11]; 0.124 in [12]. For the same sequence, the PBM binding z-score in assay [13] was -1.91; in assay [14], -1.27; in [15], 1.03; in [16], 1.41; in assay [17] it was 0.164; in assay [18], 1.93. The PBM binding z-score in [19] was 0.613; in assay [20], 3.01.
As for AGAACGCGGGCAATGAGTTGATAGCACGGGTGGC, the PBM binding z-score in assay [1] was -0.43; in assay [2] it was -0.534; in assay [3], -0.756; in assay [4] it was -1.26; in assay [5] it was -1.21; in assay [6] it was -0.548. Also, the PBM binding z-score in [7] was 0.71; in [8], -0.504; in assay [9], -0.182; in assay [10], -0.404; in [11] it was 0.179; in assay [12], -0.0527. The PBM binding z-score in assay [13] is 0.2; in assay [14], -0.67; in assay [15] it was -0.548; in assay [16], -0.0595; in assay [17] it was 0.229; in assay [18], -0.166. In addition, the results for the PBM binding z-score in [19] and in assay [20] were -0.629 and 0.349, respectively.
As for AGTCAAAGTTCACTAGGTAACGTCAGATTCAGCT, the PBM binding z-score amounted to 4.66 in [1]; 4.88 in assay [2]; 2.92 in assay [3]; 2.84 in [4]; 0.994 in assay [5]; 4.68 in assay [6]. The PBM binding z-score in assay [7] turned out to be 6.81; in [8] it was 6.74; in assay [9], 4.13; in assay [10] it was 5.98; in [11], 2.77; in assay [12] it was 4.95. Besides, the PBM binding z-score was 1.36 in assay [13]; 0.959 in assay [14]; 2.35 in [15]; 3.97 in [16]; 3.07 in assay [17]; 3.22 in [18]. Besides, the values for the PBM binding z-score in assay [19] and in [20] were 1.07 and 4.88, respectively.
For the sequence CCTACTGGGCCAAGGTCATTAATCAGTCAAAGCA, the PBM binding z-score in assay [1] was 2.47; in assay [2], 2.57; in [3], 1.18; in assay [4], 2.82; in [5], -0.0551; in assay [6] it was 3.71. The PBM binding z-score is 3.45 in [7]; 4.19 in assay [8]; 1.47 in assay [9]; 3.23 in assay [10]; 3.47 in assay [11]; 4.44 in assay [12]. The PBM binding z-score was determined as 0.31 in [13]; 0.133 in assay [14]; 2.15 in assay [15]; 3.16 in [16]; 1.21 in [17]; 3.39 in [18]. Moreover, the PBM binding z-score is 0.145 in [19] and 3.29 in assay [20].
